Bioassay records: PubChem, National Center for Advancing Translational Sciences (NCATS)
DRD3 agonist: activates the human D3 dopamine receptor; D3R DiscoveRx beta-arrestin cells, luminescence, 90 min; P35462; max activation, %; 410,000 compounds, 0.58% hits; in the data active = max activation above about 30%; note: 0% is about no effect
Target sequence (P35462 whole entry, looked up): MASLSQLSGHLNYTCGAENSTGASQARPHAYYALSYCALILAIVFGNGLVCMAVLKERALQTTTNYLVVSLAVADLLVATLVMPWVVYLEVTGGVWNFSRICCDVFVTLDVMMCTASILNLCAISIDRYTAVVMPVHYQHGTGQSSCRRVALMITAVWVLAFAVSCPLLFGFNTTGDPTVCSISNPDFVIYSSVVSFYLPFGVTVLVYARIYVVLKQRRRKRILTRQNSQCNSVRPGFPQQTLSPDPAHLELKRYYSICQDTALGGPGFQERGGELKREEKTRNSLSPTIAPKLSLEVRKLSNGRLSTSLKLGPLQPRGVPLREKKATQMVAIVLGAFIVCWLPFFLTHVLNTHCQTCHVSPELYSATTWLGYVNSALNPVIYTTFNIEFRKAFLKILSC
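Cells at 1500/well, incubated overnight, then treated with pinned compounds (dopamine as control) for 90 min at 37 degrees C. DiscoveRx reagent added for 30 - 60 minutes at room temperature; luminescence read.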
D1 antagonist: blocks dopamine activation of the human D1 receptor; P21728; HEK293 TREx D1 cells, calcium flux, dopamine EC80; stronger effect = lower value; activity change, negative = inhibition, % at 10 µM; 360,000 compounds, 3.2% hits; in the data active = activity change below about -30%; note: % is set by controls: 0 for no effect and ±100 for the full control effect
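Allosteric or orthosteric antagonism assessed as attenuation of the calcium response to EC80 dopamine, added 180 s after compound, in induced HEK293 Trex D1 cells loaded with no-wash calcium dye.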
BCR signal inh: blocks chronic active B-cell receptor signaling | ABC-DLBCL IkBa-CBG/CBR reporter, luminescence ratio, 4 h | Potency, µM (highest dose often 46.1 µM), inactives show top-dose activity change, negative = inhibition, hits mostly inhibitors | 340,000 compounds, 0.05% hits | AID 493014; active = well fitted inhibition curve with a large enough effect in the signal ratio, with a control signal flat, not every such curve was filed as active; inconclusive = small, poorly fitted or top-dose-only effect, or effect the other way, or a change in a side signal; the % refers to the signal ratio;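 note: potency is the fitted concentration of half-maximal effect; plate controls were basal doxycycline-induced cells for no effect and cells given 10 µM MG132 for full effect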
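TMD8 ABC-DLBCL cells carrying doxycycline-inducible green luciferase fused to IkappaBalpha plus unfused red luciferase were exposed to compounds (up to 46 uM) for 4 hrs at 37C. Activity came from the overlap-corrected green/red luminescence ratio.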
D1 potentiator: human D1 dopamine receptor positive modulation; HEK293 TREx D1 cells, calcium flux, dopamine EC20 potentiation; potentiation, % at 10 µM; 360,000 compounds, 0.036% hits; AID 504651; in the data active = potentiation above about 30%; note: 0% is about no effect
DRD3 antagonist: blocks the human D3 dopamine receptor | max response, negative = inhibition, % | D3R cells, DiscoveRx beta-arrestin luminescence, antagonist mode; stronger effect = lower value | 360,000 compounds, 2.5% hits; in the data active = max response below about -50%; inconclusive = no clear call, values can overlap the other calls; note: % is set by controls: 0 for no effect and ±100 for the full control effect
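Cells plated overnight at 1500 cells/well, then exposed to library compounds with dopamine controls for 90 minutes at 37 degrees C. DiscoveRx reagent added for 30–60 minutes at room temperature; luminescence read, quantitative HTS format.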
D1 ag: human D1 receptor agonism. HEK293 T-REx D1 cells, calcium flux, agonist mode. activation, % at 2 µM. 360,000 compounds, 1% hits. P21728; in the data active = activation above about 30%; note: 0% is about no effect
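Agonism was scored from calcium flux recorded over 180 s (1 read/s) after pintool compound addition, following a 10-cycle baseline. Cells were inducible force-coupled HEK293 TREx D1, plated overnight at 30 C and loaded with no-wash calcium dye.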
Starred values were filed as active, the others as inactive; ? = inconclusive; nt = no result shown; ! = not confirmed by another sample. An excerpt weighted towards active compounds, which were near 6% of everything screened.

SMILES	DRD3 agonist	D1 antagonist	BCR signal inh	D1 potentiator	DRD3 antagonist	D1 ag
Cc1ccc(-c2nc3c4ccccc4n(Cc4cccc(Cl)c4)c(=O)n3n2)cc1	-3	-15	?	-2	nt	1
COc1cccc2sc3ccc(NCc4ccc5c(c4)OCO5)cc3c(=O)c12	-14	0	?	3	12	31*
CC(=O)Nc1ccc(NC(=O)C(C)OC(=O)/C(C#N)=C/c2ccc(N(C)C)cc2)cc1 (centres undefined)	-2	-5	?	-3	-14	84*
Fc1ccc(Nc2cncc(-c3ccsc3)c2)cc1Cl	-14	nt	nt	nt	-52*	nt
COc1cccc(-c2cc(C(=O)NCCc3ccc(C)cc3)[nH]n2)c1	-2	-70*	nt	-3	nt	9
COCc1ccc(-c2c(-c3ccsc3)sc3ccccc23)cc1	-5	nt	?	1	0	2
CCOC(=O)c1[nH]c2ccccc2c1NC(=O)c1ccccc1OCC	-1	-2	nt	2	nt	1
COc1cc(C2N=C(N)Nc3nc4ccccc4n32)ccc1OCC(=O)O (centres undefined)	-8	16	nt	-4	nt	-1
Clc1ncnc2scc(-c3ccc(Br)cc3)c12	-12	-22	7%	-3	-54*	3
Cc1ccc(NC(=O)C2CCN(S(=O)(=O)c3ccc4c(c3)oc(=O)n4C)CC2)cc1	3	-12	2%	-6	-8	4
CCOC(=O)c1ccc2c(c1)nc(SCC(=O)c1ccco1)n2CC	0	-34*	-7%	-2	27	0
O=C(Cc1cccc(C(F)(F)F)c1)NCc1cccc(Cl)c1	2	-19	8%	-10	1	2
O=C(O)CCN(Cc1ccccc1)S(=O)(=O)c1ccc(Cl)cc1F	-14	-38*	5%	-2	?	2
Cc1ccc(NC(=S)NNC(=S)Nc2ccc(C)cc2C)cc1	-14	7	18µM*	-2	-11	4
O=C(NCCc1csc(-c2ccc(Cl)cc2)n1)c1cccs1	9	-25	nt	-4	nt	3
CN1C(C(=O)c2ccccc2)=C(N)c2ccccc2S1(=O)=O	3	6	-3%	-2	-1	3
CCOC(=O)[C@]12CCCC=C1N(Cc1ccc3c(c1)OCO3)C(=O)[C@H](CC(=O)NCCCN1CCCC1=O)C2	2	nt	nt	nt	3	nt
CCOc1ccc(NC(=O)Nc2nc(SCC)ns2)cc1	1	-41*	?	-6	30	27
NC(=O)[C@@H]1CCCNc2c(I)cc([N+](=O)[O-])cc2C(=O)N[C@@H](CCCN=C(N)N)C(=O)N[C@@H](CCCN=C(N)N)C(=O)N1	nt	-39*	3%	-4	nt	0
COc1ccc2oc(=O)c(C(=O)NCc3ccc(C)cc3)cc2c1	0	-37*	1%	-7	35	4
O=C(Cc1ccccc1F)Nc1nc(-c2cccs2)cs1	-4	13	?	-6	-14	6
COc1ccc(S(=O)(=O)Nc2cc3c(cc2NCc2ccccc2)n(C)c(=O)n3C)cc1OC	-5	-3	nt	2	nt	0
COC(=O)c1ccc(OC)c(CN2CCCN(Cc3ccc(C)cc3)S2(=O)=O)c1	6	-34*	nt	-3	nt	5
Cn1c(Nc2ccc(Cl)cc2F)nc2cc(-c3ccccc3)sc2c1=O	13	nt	nt	nt	8	nt
C[C@@H]1O[C@@H](OC[C@H]2O[C@@H](Oc3c(-c4ccc(OCCO)c(OCCO)c4)oc4cc(OCCO)cc(O)c4c3=O)[C@H](O)[C@@H](O)[C@@H]2O)[C@H](O)[C@H](O)[C@H]1O	3	nt	nt	nt	nt	nt
SMILES	DRD3 agonist	D1 antagonist	BCR signal inh	D1 potentiator	DRD3 antagonist	D1 ag
COc1ccc(/C=C2\Sc3ccc(C(=O)N4CCN(Cc5ccccc5)CC4)cc3N(C)C2=O)cc1OC	8	-14	?	-8	2	4
COc1ccc(CNc2nc3ccccc3n2CCN2CCCCC2)cc1	-20	nt	-5%	-4	-64*	5
COc1cccc(NC(=O)Cn2c(=O)n(CCc3ccc(OC)c(OC)c3)c(=O)c3ccccc32)c1	0	-1	nt	-1	nt	3
C/C(=N\NC(=O)c1nnn(-c2nonc2N)c1CSc1ccc(C)cc1)c1cccnc1	2	nt	nt	nt	19	nt
O=C(Nc1ccc(Cc2ccncc2)cc1)c1cccc([N+](=O)[O-])c1	-2	-7	-2%	-4	?	23
COc1ccc(NC(=O)C2C(=O)N(C)C3(C)CC2c2ccccc2O3)cc1 (centres undefined)	2	-32*	-4%	0	8	0
CCCC(=O)Nc1cc2nn(-c3ccc(OC)cc3)nc2cc1C	43*	2	nt	-1	nt	0
O=C1CC(c2ccco2)CC(O)=C1C=Nc1ccccc1-c1ccccc1 (centres undefined)	-14	-12	1%	-5	-105*	2
COc1ccc2c(c1)O[C@@H](c1cccc(C(F)(F)F)c1)[C@H](OC(=O)N[C@H]1CCCc3ccccc31)C2=O	nt	0	1%	-3	nt	1
CC1(C)NC(=O)N(CC(O)COc2cc3ccccc3cc2C(=O)N2CCCCC2)C1=O (centres undefined)	-5	16	2%	2	3	0
Cc1ccc(CNC(=O)c2[nH]c(C(F)(F)F)nc2-c2ccccc2)cc1	-12	nt	nt	nt	-17	nt
C#CCOCCOCCOCCNc1nc(N2CCN(C(=O)[C@H]([C@@H](C)CC)n3cc([C@@H](N)CC(C)C)nn3)CC2)nc(N2CCN(C(=O)[C@H](Cc3ccc(O)cc3)n3cc([C@@H](N)C(C)CC)nn3)CC2)n1 (some centres undefined)	-74	-1	3%	0	-50*	-4
CC(C)c1ccc(/C=C2\NC(=S)N(Cc3cccnc3)C2=O)cc1	21	-37*	0%	-4	67	0
CC1(C(=O)NS(=O)(=O)c2ccc(Br)cc2)CCN1C(=O)C1CCCCC1 (centres undefined)	9	nt	nt	nt	19	nt
O=C1CCC[C@H]2c3[nH]c4ccccc4c3CCN12	-22	nt	nt	nt	-51*	nt
CC(=O)NC(c1cc(Cl)c2cccnc2c1O)C(C)C (centres undefined)	nt	-6	-18%	3	nt	4
Cc1ccc(N(CCC(=O)N2CCOCC2)S(=O)(=O)c2ccccc2)cc1	19	-55*	-1%	nt	-14	2
O=C(NNC1=Nc2cccc3cccc1c23)c1ccc(Br)cc1	-12	2	8%	-4	-97*	21
CCN(CC)C(=O)C1CCCN(c2ccc([N+](=O)[O-])cc2)C1 (centres undefined)	-9	-17	14%	-6	-2	2
O=C1C2CCCCN2C(=O)N1CCCN1CCN(c2cccc(C(F)(F)F)c2)CC1 (centres undefined)	-14	nt	nt	nt	-67*	nt
CC(C(O)c1ccccc1)N(C)CCOC(c1ccccc1)c1ccccc1 (centres undefined)	-21	nt	nt	nt	nt	nt
